Active and inactive are the calls of the source. How the source made its calls: active means hit-call score of the fitted dose curve at least 0.9, where 1 is the maximum; inactive means score below 0.9.
Assay: CCTE_Shafer_MEA_dev_interburst_interval_mean: CCTE's Neural Network Formation Assay for Mean Interburst Interval, Shafer Lab (AID 2284046)
Procedure: CCTE_Shafer_MEA_dev assay is conducted using Axion Biosystems 48 well microelectrode array (MEA) plates and Maestro recording system. Each well of the MEA plate contains a grid of 16 microelectrodes embedded in the culture surface. Electrically active cells, such as neurons, can be cultured over the electrodes, and electrical activity in these cells can be recorded extracellularly. The spontaneous firing of neurons is captured from each electrode on a microsecond timescale providing both temporally and spatially precise data. […] The CCTE_Shafer_MEA_dev assay uses primary cultures of rat cortical neurons. Recordings are made on days post-plating 5, 7, 9 and 12. As these cultures mature over time, neural networks develop functional activity and form cohesive networks in which electrical activity can be highly coordinated. CCTE_Shafer_MEA_dev_interburst_interval_mean is 1 of 19 assay components of the CCTE_Shafer_MEA_dev assay. It measures the average time interval between consecutive single-electrode bursts (temporally-clustered groups of action potential firing) during a recording in a microelectrode array (MEA) using Axion Biosystems Maestro 768 channel amplifier with the AxIS adaptive spike detector. The mean inter-burst interval is averaged across the actively bursting electrodes to report a well-mean value. To collapse across multiple recordings made on days post-plating 5, 7, 9 and 12, the trapezoidal area-under-the-curve of the component is calculated.Data from the assay component CCTE_Shafer_MEA_dev_interburst_interval_mean was analyzed into 1 assay endpoint. This assay endpoint, CCTE_Shafer_MEA_dev_interburst_interval_mean, was analyzed in the negative analysis fitting direction relative to DMSO as the negative control and baseline of activity. Using a type of functional reporter, gain or loss-of-signal activity can be used to understand electrical activity.
On the day prior to culture, each well was coated thoroughly with 150 uL of 0.05% polyethyleneimine (PEI, Sigma Cat P3143) in 50 mM HEPES (Sigma Cat H7523) at a pH of 8. The plate was incubated at 37C for one hour. PEI was rinsed out with 500 uL of sterile water three times. Plates were stored at 4C until the day of culture. This culture was plated at a seeding density of 1.5 x 10^5 cells/well on a 48-well MEA plate, prepared as described above. Cells were administered via a 25 uL media/laminin ([…]; Sigma Cat L2020-1MG) drop directly onto the microelectrode array, as adding the cells with the laminin results in better attachment than pre-coating with laminin. After 2 hours, an additional 475 uL of cortical media was added and the cells returned to the incubator. Exposure starts at day 0 of plating and is continued over twelve days of network development until the experiment is terminated. Cells are fed with fresh medium on DIV 5 and 9, following the recordings on those days. The entire volume of media in the well is exchanged and any vehicle or compound treatment is renewed. Complete details are found in OP-NHEERL/ISTD/SBB/TJS/2015-03-r0 (available on request, email shafer.tim@epa.gov). Measurement of the electrical activity is non-invasive, and recordings can be made from the same plate over multiple different days of the culture. In cortical neurons, this allows for the measurement of extracellular action potentials over the period during which networks form in the MEA plate.

SMILES | outcome | AC50
COc1ccc(-n2nc(C(F)F)cc2-c2ccc(S(C)=O)cc2)cc1 (stereo not given) | inactive | –
CC[C@H](C)C(=O)O[C@H]1C[C@@H](C)C=C2C=C[C@H](C)[C@H](CC[C@@H]3C[C@@H](O)CC(=O)O3)[C@H]21 | – | 2.9 µM (active)
CCC(C)(C)C(=O)O[C@H]1C[C@@H](C)C=C2C=C[C@H](C)[C@H](CC[C@@H]3C[C@@H](O)CC(=O)O3)[C@H]21 | – | 0.887 µM (active)
Cn1c(=O)c2c(ncn2C)n(C)c1=O | inactive | –
Nc1nc2ncc(CNc3ccc(C(=O)N[C@@H](CCC(=O)O)C(=O)O)cc3)nc2c(=O)[nH]1 | inactive | –
O=C1CCC(N2C(=O)c3ccccc3C2=O)C(=O)N1 (stereo not given) | inactive | –
CC[C@H]1OC(=O)[C@H](C)[C@@H](O[C@H]2C[C@@](C)(OC)[C@@H](O)[C@H](C)O2)[C@H](C)[C@@H](O[C@@H]2O[C@H](C)C[C@H](N(C)C)[C@H]2O)[C@](C)(O)C[C@@H](C)C(=O)[C@H](C)[C@@H](O)[C@]1(C)O | inactive | –
NC(=O)NO | inactive | –
O=P(OC(CCl)CCl)(OC(CCl)CCl)OC(CCl)CCl | inactive | –
CNCc1ccc(NC(=O)c2c[nH]c3c2C(=O)CCC3)cc1 | inactive | –

Source: PubChem BioAssay (EPA / NIEHS)
